IDE act – human IDE activators in live cells, primary screen, fluorescence polarization, HEK cells, FAbeta-B substrate | Insulin-degrading enzyme (Homo sapiens), P14735 | FAbeta-B cleavage; 0% vehicle, 100% cell-free pure enzyme wells | activation, % at 5.96 µM | actives 0.073% (n = 340,000) | AID 493087, 2011;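 active = activation above the mean of all tested compounds plus 3 SD, set per screening campaign, cut at about 17% in these data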
PP1 counter – PP1-alpha phosphatase inhibitors, primary screen, counter-screen for PP5 inhibitor project, biochemical, fluorescence, OMFP substrate, single point | purified PP1alpha | inhibition, % at 6.7 µM | actives 0.9% (n = 320,000) | Serine/threonine-protein phosphatase PP1-alpha catalytic subunit (Homo sapiens), P62136 | AID 2235, 2010;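 active = inhibition above the mean inhibition of all tested compounds plus 3 SD, computed separately for each screening campaign, cut at about 15% in these data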
IDE inh – human IDE inhibitors in live cells, primary screen, fluorescence polarization, HEK cells, FAbetaB substrate; Insulin-degrading enzyme (Homo sapiens), P14735; FAbetaB cleavage; inhibition, % at 5.59 µM; actives 0.41% (n = 320,000); AID 434962, 2010;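 active = percent inhibition above the average of all tested compounds plus 3 SD, set per screening campaign, cut at about 16% in these data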;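 note: IDE supplied by intact live HEK cells; FP after avidin binding of uncleaved biotin substrate so inhibition keeps polarization high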
Exocytosis inh – LAMP-1 surface exposure blockers, TALL-104 cells – cell-based, flow cytometry, MLPCN library, primary screen; TALL-104 LAMP-1 surface exposure; cells stimulated with thapsigargin and PMA; actives 0.66% (n = 360,000); inhibition, % at 10 µM;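 active = inhibition above about 55%, limit read from the data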
PP5 inh – PP5 phosphatase inhibitors, primary screen, biochemical, fluorescence; Serine/threonine-protein phosphatase 5 (Homo sapiens), P53041; purified PP5c, OMFP substrate fluorescence; inhibition, % at 6.7 µM; actives 0.18% (n = 320,000); AID 1987, 2009;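 active = inhibition above the campaign's mean inhibition across all tested compounds plus 3 SD, cut at about 9.5% in these data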
Target sequence (P53041 whole entry, looked up): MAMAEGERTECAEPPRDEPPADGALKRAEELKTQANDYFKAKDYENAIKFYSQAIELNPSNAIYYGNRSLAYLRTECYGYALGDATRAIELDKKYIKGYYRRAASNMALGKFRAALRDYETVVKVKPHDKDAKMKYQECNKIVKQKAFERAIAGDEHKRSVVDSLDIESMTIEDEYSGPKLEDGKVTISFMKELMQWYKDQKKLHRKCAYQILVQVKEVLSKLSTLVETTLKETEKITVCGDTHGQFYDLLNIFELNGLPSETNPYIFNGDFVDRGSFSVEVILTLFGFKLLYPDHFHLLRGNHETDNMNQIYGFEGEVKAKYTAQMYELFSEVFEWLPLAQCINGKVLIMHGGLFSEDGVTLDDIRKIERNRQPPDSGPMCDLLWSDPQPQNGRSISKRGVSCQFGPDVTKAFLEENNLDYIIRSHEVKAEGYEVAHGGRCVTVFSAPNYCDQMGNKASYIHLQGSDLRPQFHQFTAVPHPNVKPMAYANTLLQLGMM
SKKanGAS inh – S. pyogenes SKKanGAS growth inhibitors in kanamycin, primary screen, streptokinase expression inhibitor project, SKKanGAS strain, BacTiter-Glo luminescence; inhibition, % at 7.5 µM; 6 h; actives 1.3% (n = 300,000); AID 1662, 2009;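 active = mean replicate score, as percent of positive control median, at least 50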;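 note: strain carries kanamycin resistance gene driven by streptokinase promoter and grows in 40 µg/ml kanamycin; loss of luminescence reflects streptokinase promoter inhibition or plain growth inhibition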
PP1 confirm – PP1 phosphatase inhibitors, confirmation, biochemical, fluorescence, OMFP substrate, triplicate; inhibition, % at 6.7 µM; shares compounds with PP1 counter; actives 52% (n = 1,900); purified PP1alpha;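 active = mean PP1 inhibition above a set limit taken from the earlier primary screen, cut at about 15% in these data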
PP5 inh counter – PP5 phosphatase inhibition by PP1 hits, confirmation, counter-screen for PP1 inhibitor project, biochemical, fluorescence, triplicate; shares compounds with PP1 counter; purified PP5c, OMFP fluorescence; inhibition, % at 6.7 µM; actives 4% (n = 1,900);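 active = mean PP5 inhibition over triplicate wells above about 9.5% taken from the earlier PP1 screen, limit read from the data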
IDE cell inh cf – human IDE inhibitors in live cells, confirmation, fluorescence polarization, HEK cells, FAbetaB substrate. shares compounds with IDE inh. FAbetaB cleavage. inhibition, % at 5.59 µM. actives 51% (n = 1,200). AID 435028, 2010;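 active = mean inhibition across triplicate wells above the cutoff set by the earlier primary insulin-degrading enzyme screen, cut at about 16% in these data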
HEK293 tox – cytotoxicity in HEK cells, cytotoxicity control for IDE inhibitor project, cell-based, luminescence; shares compounds with IDE inh; HEK293 cytotoxicity, ATP luminescence; inhibition, % at 5.59 µM; actives 28% (n = 1,200); AID 449730, 2010; in the data active = inhibition above about 22%
IDE FP artifact – fluorescent or optically active artefacts, dose response, artefact control for IDE inhibitor project, biochemical, fluorescence polarization. IC50, µM. 30 tested, under 10 active. FP counterscreen for fluorescent artifacts, IDE probe project. shares compounds with IDE inh; call rule not given here
A number is an active result; i = inactive; nt = no result given. This is a sample that favours compounds with a hit; in the whole collection about 2.8% have one here.

SMILES | IDE act | PP1 counter | IDE inh | Exocytosis inh | PP5 inh | SKKanGAS inh | PP1 confirm | PP5 inh counter | IDE cell inh cf | HEK293 tox | others
COc1ccc(CCNc2ccc(C(CC(N)=O)NC(=O)c3ccc(Br)cc3)cc2[N+](=O)[O-])cc1 (stereo not given) | i | 18 | i | i | i | i | 25 | i | nt | nt
Cc1ccsc1/C=C/c1ccc2cccc(O)c2n1 | i | 21 | i | i | i | 101 | 19 | i | nt | nt
CC[n+]1c(/C=C/N(C)c2ccccc2)n(-c2ccccc2)c2ccc(-c3nc4ccccc4s3)cc21 | i | 36 | 57 | 64 | i | 99 | i | i | 22 | 118
O=C(Nc1ccc2oc(-c3cccnc3)nc2c1)c1ccc2c(c1)OCCO2 | i | 30 | 18 | i | i | i | i | i | 18 | i | IDE FP artifact=i
COc1cc(CC(=O)OCC(=O)NCc2ccco2)cc(OC)c1OC | i | nt | i | i | nt | nt | nt | nt | nt | nt
CCCCC(CC)CN=C(N)NC(N)=NCCCCCCN=C(N)NC(N)=NCC(CC)CCCC (stereo not given) | i | 46 | i | i | i | nt | 29 | i | nt | nt
CCCC[n+]1c2ccccc2cc2ccccc21 | i | 22 | 16 | i | i | i | 19 | i | i | 40
O=C(NCc1ccc(F)cc1)c1cccc2c1C(=O)c1ccc(N3CCC(Cc4ccccc4)CC3)cc1S2(=O)=O | i | nt | i | i | nt | nt | nt | nt | nt | nt
O=C(NC1CCCCC1)C1CCN(S(=O)(=O)c2cccc3nsnc23)CC1 | i | i | i | i | i | i | nt | nt | nt | nt
CCCOC(=O)C1=C(C)NC2=C(C(=O)C(C(=O)OC)C(C)C2)C1c1ccc(N(CC)CC)cc1 (stereo not given) | i | i | i | i | i | i | nt | nt | nt | nt
CCCCCN(C(=O)CCC(=O)OCC(=O)c1ccc(C(C)CC)cc1)c1c(N)n(CCCC)c(=O)[nH]c1=O (stereo not given) | i | 29 | 17 | i | i | i | i | i | i | i
CSCC[C@H](NC(=O)[C@@H]1CSC2c3ccccc3C(=O)N21)C(=O)N1CCC[C@H]1CO (stereo not given in full) | i | i | i | i | i | i | nt | nt | nt | nt
Cc1cccc(C)c1NC(=O)C(c1ccnc2ccccc12)N1CCN(CCN(C)C)CC1 (stereo not given) | nt | nt | nt | i | nt | nt | nt | nt | nt | nt
CO[C@@H]1CN(C)C(=O)c2ccc(NC(=O)c3ccccc3F)cc2OC[C@@H](C)N(CC2CCOCC2)C[C@@H]1C | nt | nt | nt | i | nt | nt | nt | nt | nt | nt
Cc1ccc(S(=O)(=O)N(CC(=O)N=Nc2c(O)[nH]c3ccccc23)c2ccc(C)c(C)c2)cc1 | i | 19 | i | i | i | nt | 19 | i | nt | nt
CCc1ccc(-c2nc(NC(=S)NC(=O)c3cccs3)sc2C)cc1 | i | i | i | i | i | i | nt | nt | nt | nt
NS(=O)(=O)c1cccc(NC(=O)COC(=O)c2ccccc2C(=O)c2ccccc2)c1 | i | i | i | i | i | nt | nt | nt | nt | nt
CCOC(=O)c1cnc(-n2nc(C)cc2C)nc1N(C)C | i | i | i | i | i | i | nt | nt | nt | nt
CCCCC(=O)NC(c1ccc(Cl)cc1)c1ccc2cccnc2c1O (stereo not given) | i | 32 | 19 | i | i | 70 | 21 | i | i | 99
